Assay outcomes deposited in PubChem by several laboratories.
This is a sample that favours compounds with a hit; in the whole collection about 2.5% have one here.
PKA-R2B act = activators of PKA-R2B holoenzyme, primary screen, biochemical, fluorescence polarization, Cy5-IP20, human. cAMP-dependent protein kinase catalytic subunit beta (Homo sapiens) + cAMP-dependent …. PKA-R2B holoenzyme dissociation; R2B truncated from residue 108, S112A mutant; 0% DMSO only, 100% 113 µM cGMP. activation, % at 11.4 µM. 0.079% of 340,000 active. AID 504700, 2011;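 active = activation above a cutoff set at the mean over all compounds plus 3 SD, cut at about 18% in these data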;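 note: higher means more holoenzyme dissociation and a rise in polarization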
Target sequence (P31323 whole entry, looked up, other chains not shown, the tested form may be a part): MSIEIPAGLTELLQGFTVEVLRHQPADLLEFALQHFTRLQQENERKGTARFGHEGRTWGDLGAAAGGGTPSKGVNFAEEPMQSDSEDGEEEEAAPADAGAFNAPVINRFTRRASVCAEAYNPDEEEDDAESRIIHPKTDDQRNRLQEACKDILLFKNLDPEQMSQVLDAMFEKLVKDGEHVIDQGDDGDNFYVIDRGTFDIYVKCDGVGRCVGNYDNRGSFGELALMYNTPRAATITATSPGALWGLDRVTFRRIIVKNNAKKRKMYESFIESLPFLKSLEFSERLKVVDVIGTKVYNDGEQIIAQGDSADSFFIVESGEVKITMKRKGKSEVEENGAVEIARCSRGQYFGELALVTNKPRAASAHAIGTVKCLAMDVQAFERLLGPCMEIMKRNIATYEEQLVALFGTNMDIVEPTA
TMEM16A act = TMEM16A chloride channel activators or potentiators, primary screen, cell-based, HTS; Anoctamin-1 (Mus musculus), Q8BHY3; HEK293 TMEM16A/YFP-H148Q/I152L, iodide quench fluorescence; hits give low values; B-score at 10 µM; 0.3% of 340,000 active;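 active = fluorescence-ratio B-score plate-corrected deviation score at least 3 library SD below zero, with starting fluorescence score within 5 deviations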;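 note: channel opened by trigger with iodide after compound preincubation; score built on the fluorescence ratio of max minus min over baseline; more negative score means more quench and so TMEM16A activation or potentiation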
PKA-R1A act = activators of PKA-R1A holoenzyme, primary screen, biochemical, fluorescence polarization, Cy5-IP20, bovine R1A, mouse PKAc; activation, % at 11.4 µM; 0.083% of 340,000 active; PKA-R1A dissociation; scaled: DMSO 0%, 113 µM cGMP 100%; AID 504707, 2011;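 active = percent activation above the mean of all tested compounds plus 3 SD, cut at about 19% in these data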;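 note: higher means more PKAc released from R1A so a rise in polarization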
CHT inh = inhibitors of human choline transporter CHT; High affinity choline transporter 1 (Homo sapiens), Q9GZV3; CHT-expressing cells, membrane potential dye, choline response; hits give low values; AID 488975, 2010; B-score at 10 µM; 0.86% of 310,000 active;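 active = B-score over 3 SD under the library average, and starting fluorescence ratio not unusually high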;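 note: choline stimulus applied at its EC90 after an EC20 pre-addition; B-score computed on integrated fluorescence ratio after choline addition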
TMEM16A inh = TMEM16A chloride channel inhibitors, primary screen, cell-based, HTS | Anoctamin-1 (Mus musculus), Q8BHY3 | HEK293 TMEM16A/YFP iodide influx fluorescence, ionomycin | normalized B-score (activity score, 25-100; higher = stronger inhibition) at 10 µM | 1.2% of 310,000 active;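 active = ratio plate-corrected score three or more library SD toward inhibition, starting fluorescence score within five deviations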;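 note: score derived from kinetic fluorescence span divided by baseline fluorescence per well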
CHT allo act = CHT positive allosteric modulators, primary screen, cell-based, membrane potential dye, choline EC20 | High affinity choline transporter 1 (Homo sapiens), Q9GZV3 | CHT-expressing cells; hits give high values; LV-AA mutant CHT in HEK293 cells | B-score at 10 µM | 0.49% of 310,000 active | AID 488977, 2010;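 active = initial fluorescence not abnormally high and integrated response B-score, plate-corrected, over 3 SD above library mean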
CHT act confirm = CHT activators, confirmation, cell-based, membrane potential dye, duplicate | CHT-expressing cells, membrane potential dye fluorescence (FDSS); % of choline EC20–EC90 response window; HEK293 expressing CHT LV-AA mutant; choline added at its EC20 | 91% of 2,500 active | shares compounds with CHT allo act | activation, % at 10 µM;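 active = primary screen active, with duplicate mean activation above negative control mean plus 3 SD, cut at about 11% in these data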
HEK293 MP dye = membrane potential response in parental HEK293 cells, counter-screen for CHT activator project, cell-based, membrane potential dye; shares compounds with CHT allo act; membrane potential dye fluorescence (FDSS); measured after EC20 choline addition; ratio readout change at 10 µM, hits read low; 62% of 2,500 active;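 active = duplicate-averaged ratio beyond 3 SD from buffer wells, up or down, though filed actives are nearly all decreases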
Numbers without * were called inactive; i = inactive; . = no result shown.

SMILES	PKA-R2B act	TMEM16A act	PKA-R1A act	CHT inh	TMEM16A inh	CHT allo act	CHT act confirm	HEK293 MP dye
CC(C)n1nnnc1SCC(=O)c1ccc2c(c1)OCCO2	3.8	i	2.2	i	i	i	.	.
Nc1nc2ccc([N+](=O)[O-])cc2[nH]1	-3.0	i	5.6	i	i	i	.	.
O=C(c1ccccc1CCc1ccccc1)N1CCN(c2ccccn2)CC1	-5.4	i	-5.6	i	i	6.51*	26.6*	i
COc1ccc(CSc2nc(O)cc(=O)n2CC(C)C)cc1F	-7.2	i	0.6	i	i	i	.	.
COc1ccccc1C(=O)NCCC(=O)NC(C)c1ccc(-n2ccnc2)cc1 (configuration not stated)	-0.8	i	-6.5	i	i	i	.	.
Cc1cccc(OCC(=O)Nc2ccccc2N2CCN(C)CC2)c1	-7.4	i	0.8	i	i	11.4*	35.8*	i
CCOC(=O)N1CCN(c2c(NCc3ccc(F)cc3)c(=O)c2=O)CC1	-4.4	i	-2.1	i	i	i	3.9	i
CN(C)c1ccc2c3c(ccc(N(C)C)c13)COC2	1.7	i	11.2	i	i	14.6*	24.4*	-31*
O=C(NCc1cccnc1)/C(=C\c1ccc(-c2ccc(Cl)c(Cl)c2)o1)S(=O)(=O)c1ccccc1	-14.4	-6.08*	-12.5	i	i	6.68*	13.6*	i
Cc1cc(NCCCn2ccnc2)n2nc(C)c(-c3ccccc3)c2n1	-3.9	i	-5.0	i	i	8.46*	47.3*	-56.7*
CC1CCCN(c2c3c(nc4ccccc24)CCCC3)C1 (configuration not stated)	-9.4	i	0.5	i	i	i	20.2*	i
CCCCCCCCCCOC(=O)Cn1c(COc2cccc(C)c2)[n+](C)c2ccccc21	-8.7	i	-10.4	i	100*	i	6.5	-40.7*
COc1ccc(NS(=O)(=O)c2ccc(N3CCCC3=O)cc2)cn1	-13.7	i	-2.4	i	i	i	.	.
C#Cc1ccc([C@@H]2C=C(C(=O)O)O[C@H](OCc3ccc(CO)cc3)C2)cc1	0.5	i	-11.9	i	i	i	.	.
CCn1cc(C(=O)OCC(=O)N2C(C)CCCC2C)c(=O)c2ccc(C)nc21 (configuration not stated)	3.0	i	2.2	i	i	i	38.7*	-28.8*
CS(=O)(=O)c1ccc(C(=O)OCC(=O)Nc2cccc(S(=O)(=O)N3CCCC3)c2)cc1	10.2	i	-0.8	i	i	i	.	.
CN1CCN(c2ccccc2NC(=O)c2ccc(OCc3ccccc3)cc2)CC1	1.6	i	-4.1	i	i	i	27.4*	-33.2*
COCCCN(C(=S)NC(=O)C12CC3CC(CC(C3)C1)C2)c1c(N)n(Cc2ccccc2)c(=O)[nH]c1=O	-3.3	i	4.4	i	i	i	.	.
CCCC1=[N+](CC(=O)c2ccccc2)CCn2c(C)ccc21	-2.3	i	1.0	i	i	8.14*	40.0*	i
Cc1ccc(S(=O)(=O)Nc2ccc(C(=O)N3CCCC3)cc2)cc1	-9.1	i	7.7	i	i	i	.	.
O=C(Cn1nc(-c2ccccc2)ccc1=O)NCC1CCCO1 (configuration not stated)	-4.8	i	5.4	i	i	i	.	.
Cn1c(=O)c(C(=O)NCCc2ccc(Cl)cc2)c(O)c2ccccc21	-4.8	i	-7.3	i	i	i	.	.
Cn1c(=O)c2c(nc(N3CCOCC3)n2CCCNC2=NCCC2)n(C)c1=O	-7.0	i	-5.6	i	i	8.82*	54.4*	-55.7*
O=C(CCNS(=O)(=O)c1ccccc1)N1CCC(Cc2ccccc2)CC1	-3.5	i	-1.0	i	i	i	.	.
Cc1cccc(C)c1NS(=O)(=O)c1ccc(OCCNS(C)(=O)=O)cc1	-8.6	i	11.6	i	i	i	.	.
SMILES	PKA-R2B act	TMEM16A act	PKA-R1A act	CHT inh	TMEM16A inh	CHT allo act	CHT act confirm	HEK293 MP dye
Cc1cccn2c(=O)c(C=O)c(N3CCN(C)CC3)nc12	-14.7	i	-5.2	i	i	7.07*	70.7*	-65.9*
CN1CCN(c2ccccc2NC(=O)c2cccc([N+](=O)[O-])c2)CC1	-7.5	i	-7.4	i	i	i	52.3*	-43.7*
NC(N)=Nc1nc(-c2ccccc2)c2cc(F)ccc2n1	1.8	i	-0.5	i	i	i	28.8*	-47.8*
CC(=O)N(Cc1c(C#N)c2ccccc2n1C)c1ccccc1	-1.5	i	-2.0	i	i	i	.	.
COCCNc1cc(C)nc2c3c(C)cc(C)nc3nn12	-3.5	i	5.7	i	i	i	55.2*	-64.5*
Cn1nnnc1SCc1nnc(-c2ccccc2Br)o1	-7.8	i	-8.0	i	i	i	.	.
Nc1cccc2nc3ccccc3cc12	2.2	i	-4.6	i	i	13.3*	26.7*	-55.3*
COc1ccc(C(=O)C[n+]2ccc3ccccc3c2C)cc1	-9.8	i	-5.7	i	i	i	47.9*	-31.8*
Cc1c(CCOC(=O)c2ccc([N+](=O)[O-])cc2)sc[n+]1CC(=O)c1ccccc1	-0.9	i	0.9	i	i	7.06*	58.1*	-52.1*
CCOc1ccc(N2CC(C(=O)Nc3ccc(S(=O)(=O)Nc4nccs4)cc3)CC2=O)cc1 (configuration not stated)	-4.1	i	-2.8	i	i	i	.	.
O=C(O)c1cccc(NS(=O)(=O)c2ccc(C3CCCCC3)cc2)c1	0.5	i	-14.0	i	i	i	.	.
COCCCNc1cc(C)nc2ccccc12	-18.1	i	-5.2	i	i	i	56.5*	-68.1*
O=C(C1CCN(Cc2ccc(F)cc2)CC1)N(CCc1ccccc1)Cc1ccccc1	0.4	i	-12.0	i	i	6.82*	28.8*	i
CS(=O)(=O)N1CCN(C/C=C/c2ccccc2)CC1	-21.0	i	-6.6	i	i	i	.	.
O=C1CC(C(=O)O)S/C(=N\N=C\c2ccc(Br)cc2)N1 (configuration not stated)	-1.5	i	7.3	i	i	i	.	.
